Assay results as given in the supplement of paper PMC10981050.
“And” between values parts separate entries of the source, which are not always exact repeats. Identical values can stand only once. Counter-ions that a name gives are not always drawn.

How the values were obtained:
Assay in all cases: cell viability relative to vehicle control; higher = less cytotoxic
Details in all cases: 10 µM
[1] = test system: K562
Outline: (§1)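 Four leukaemia lines, as CRISPR-edited mutant clones and isogenic wild-type clones, were tested against Selleck bioactive, kinase and epigenetic probe libraries after removal of identity-inconsistent compounds. Cells were exposed to a single 10 µM dose for 48 h, and CellTiter-Glo luminescence was then read. Viability was calculated relative to the on-plate vehicle control.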

[2] = test system: MARIMO
Outline: as §1

[3] = test system: MOLM14
Outline: as §1

[4] = test system: OCI-AML2
Outline: as §1

Row | Compound | cell viability ([1]; SRSF2 genotype: SRSF2 P95H/wt) | cell viability ([1]; SRSF2 genotype: SRSF2 wt/wt) | cell viability ([2]; SRSF2 genotype: SRSF2 P95H/wt) | cell viability ([2]; SRSF2 genotype: SRSF2 wt/wt) | cell viability ([3]; SRSF2 genotype: SRSF2 P95H/wt) | cell viability ([3]; SRSF2 genotype: SRSF2 wt/wt) | cell viability ([4]; SRSF2 genotype: P95H/wt) | cell viability ([4]; SRSF2 genotype: wt/wt)
1 | O=c1[nH]ccc2c(S(=O)(=O)N3CCCNCC3)cccc12 [Hydroxyfasudil (HA-1100)HCl] | 95.5% and 99.7% | 96.5% | 96.5% | 92.7% | 95.6% | 101% | 95.7% | 90.5%
2 | Cc1ccc(=O)n(-c2ccccc2)c1 [Pirfenidone] | 104% and 107% | 103% | 103% | 103% | 97.1% | 98.8% | 109% | 106%
3 | N[C@@H](C(=O)N[C@@H]1C(=O)N2C(C(=O)O)=C(Cl)CS[C@H]12)c1ccccc1 [Cefaclor] | 109% and 110% | 113% | 104% | 104% | 108% | 106% | 112% | 123%
4 | CC1=C[C@H]2[C@@H](CC1)[C@H](C)CC[C@H]2[C@@H](C)C(=O)O [Dihydroartemisinic acid] | 99.8% and 91.7% | 99.6% | 101% | 104% | 94.6% | 101% | 98.5% | 109%
5 | CC(=O)c1ccccc1O [2'-Hydroxyacetophenone] | 101% and 100% | 99.4% | 99.1% | 96.6% | 105% | 101% | 102% | 105%
6 | O=C(NCCCn1ccnc1)c1cc(-c2ccco2)on1 | 87.3% and 91.7% | 87.1% | 68.9% | 79.4% | 45.7% | 44.4% | 77.2% | 72.6%
7 | CNC[C@H](O)c1ccc(O)c(O)c1 [Epinephrine bitartrate (Adrenalinium)] | 97.4% and 94.9% | 94% | 102% | 108% | 84.5% | 97.6% | 102% | 112%
8 | COc1cc2ncnc(Nc3cccc(Cl)c3)c2cc1OC [AG-1478 (Tyrphostin AG-1478)] | 75% and 83.2% | 76.4% | 81.7% | 90% | 59.7% | 67.6% | 58% | 62.2%
9 | CN1CCC(c2c(O)cc(O)c3c(=O)cc(-c4ccccc4Cl)oc23)C(O)C1 (stereo not given) [Flavopiridol (Alvocidib) HCl] | 5.96% and 15.8% | 7.9% | 11.1% | 4.66% | 3.87% | 0.54% | 5.83% | 16.3%
10 | COc1ccc2cc1Oc1ccc(cc1)C[C@H]1c3cc(c(OC)cc3CCN1C)Oc1c(O)c(OC)cc3c1[C@H](C2)N(C)CC3 [Fangchinoline] | 5.78% and 5.22% | 5.07% | 12.1% | 1.57% | 0.48% | 0.53% | 0.4% | 0.56%
